This passage reports growth results from PubChem BioAssay (NCI).

SMILES strings stand for the structures. About 83,000 compounds went through this panel and 20% of them were active in at least one assay; those are over-represented in the sample as a whole.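 Treatment: one concentration, 48 hours, 96-well format. Scoring: percent growth, with anything below 10 considered active.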 The source made the active and inactive calls.

The subject of the experiment is COLO 205 colon. In words: NCI-60 one-dose screen, 48 h (100 = growth as untreated, 0 = no growth, -100 = all killed). The conditions noted are these: 10 µM unless noted.
In the case of `CCCCCCCCc1ccc(C(=O)Nc2cccc(O)c2)cc1`, the growth is 121% (inactive).

On to `COc1ccc(/C=C/C(=O)c2ccc(OC)c(S(N)(=O)=O)c2)c(C(F)(F)F)c1`, for which the growth is 4.9% (active).

Turning to `C#CCN(C)CCCOc1ccc(N(CC)C(=O)c2cc(C(C)C)c(O)cc2O)cc1Cl`, the growth is 4.62% (active).

Take `CC1=C(C(=O)OCc2ccccc2)C(c2ccc(N(C)C)cc2)n2c(nc3ccccc32)N1` (stereo not given): the growth was 110% (inactive).

With `Cc1ccc(C2CC(c3ccc(NC(=O)Nc4ccccc4)cc3)=NN2c2ccc(S(N)(=O)=O)cc2)cc1` (stereo not given), the growth is -66.3% (active).
